The full ranking holds about 33,000 sequences; the median of “normalized occupancy” is about 0.075, and the highest 2% start at about 0.095. This is one part of a sample in which the highest values are shown more often than they occur.

MaxL homodimer, sequence (P61244 whole entry): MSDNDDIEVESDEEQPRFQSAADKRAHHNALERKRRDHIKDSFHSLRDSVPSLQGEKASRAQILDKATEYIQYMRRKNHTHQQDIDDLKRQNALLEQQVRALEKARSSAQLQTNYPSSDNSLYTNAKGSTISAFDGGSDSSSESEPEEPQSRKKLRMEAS

The target of this assay is MaxL homodimer (Homo sapiens, UniProt P61244 1-160). As to the kind of experiment: universal protein-binding microarray (PBM); PBS-based mixture, 10 nM His-tagged protein dimer, 2% milk, 200 ng/uL BSA, 50 ng/uL salmon testes DNA, 0.02% TX-100; detection with Alexa 488 anti-His antibody;; high values mean tight binding. The following applies: protein: recombinant; tags: C-terminal His-tag (pET21a); chain copies: 2; dsDNA, one strand shown. In outline:
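His-tagged protein dimer at 10 nM was incubated on Agilent 4 x 44 K arrays with the 'all 10-mer' universal design. Bound protein was tagged with 10 ng/μL fluorophore-conjugated anti-His antibody, and arrays were scanned on a GenePix 4400A. Binding occupancy for each 8-mer is its fluorescence intensity normalised to the highest-ranked 8-mer's intensity.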
For the sequence CTCTCCAC, the binding signal was 0.0859 normalized occupancy.
Take ACACGCTC: the binding signal amounted to 0.0924 normalized occupancy.
For AAGTGAAG, the binding signal was found to be 0.076 normalized occupancy.
Next, ACTGCACT: 0.0733 normalized occupancy; CGAAAATC: 0.0726 normalized occupancy.
Next, CAGTTGCA: 0.0721 normalized occupancy; GGAGTGCA: 0.0787 normalized occupancy; ACATGGCT: 0.0932 normalized occupancy.
Next, AACCTAAC: 0.0728 normalized occupancy.
For the sequence ACGTCTAA, the binding signal was 0.0724 normalized occupancy.
In the case of ACCACATA it was 0.0854 normalized occupancy.
For CATATGTA, the binding signal is 0.0972 normalized occupancy.
Next, AGGCGTGG: 0.098 normalized occupancy; GGCGTGCA: 0.0978 normalized occupancy.
In the case of GATGCTGA it was 0.0746 normalized occupancy.
Next, GACAAAAC: 0.0749 normalized occupancy; ACATCCGC: 0.0795 normalized occupancy.
Take ATCACGCG: the binding signal worked out at 0.132 normalized occupancy.
In the case of ACTTACAA it was 0.0743 normalized occupancy; in that of CCCTTGCA, 0.0735 normalized occupancy.
Next, AGATAGGC: 0.078 normalized occupancy; ACACGTCC: 0.08 normalized occupancy; GATGTCCA: 0.0757 normalized occupancy.
In the case of CAAACCGA it was 0.0737 normalized occupancy; in that of CAACGCTA, 0.0734 normalized occupancy.
On to CCGCTAAG, for which the binding signal was 0.0719 normalized occupancy.
With AACGCGGA, the binding signal worked out at 0.0818 normalized occupancy.
Next, AACGCGAG: 0.0764 normalized occupancy; AGAACAAT: 0.0787 normalized occupancy.
Next, CGCTCGAG: 0.0757 normalized occupancy; CAAATCTA: 0.0804 normalized occupancy; CATGGTAG: 0.0879 normalized occupancy.
Next, ACTGAATC: 0.0726 normalized occupancy.
As to AATATAAG, the binding signal was determined as 0.0817 normalized occupancy.
In the case of CAGGTGCG it was 0.0849 normalized occupancy.
Next, ACGCGTCG: 0.0769 normalized occupancy; ACAATGAA: 0.0787 normalized occupancy; AAGGTGTA: 0.0773 normalized occupancy.
Next, TACGCGGA: 0.0723 normalized occupancy; GAGACATC: 0.0756 normalized occupancy.
Consider GGTAACCA, for which the binding signal is 0.0775 normalized occupancy.
Next, ACGTGACC: 0.103 normalized occupancy; CGTGCACA: 0.0958 normalized occupancy.
In the case of CGCGCGTA it was 0.0797 normalized occupancy.
As to CCCACGCC, the binding signal stood at 0.099 normalized occupancy.
In the case of AGGCATGC it was 0.1 normalized occupancy.
Next, CACGCGTA: 0.121 normalized occupancy; AGTGTGCA: 0.0821 normalized occupancy; AAGCATAG: 0.0734 normalized occupancy.
Next, AAATGGGG: 0.0777 normalized occupancy.
Turning to CGCACGAA, the binding signal was found to be 0.0816 normalized occupancy.
For AACCCATA, the binding signal worked out at 0.0815 normalized occupancy.
Next, ATTGCGCG: 0.0747 normalized occupancy.
Next, CAGAACTA: 0.0728 normalized occupancy; CACATTTA: 0.0961 normalized occupancy; AACCCATG: 0.0961 normalized occupancy.
In the case of AAACACGT it was 0.106 normalized occupancy; in that of ACATCGTG, 0.0998 normalized occupancy; in that of AACCATGA, 0.0836 normalized occupancy.
On to GAGTGTAC, for which the binding signal was 0.0756 normalized occupancy.
In the case of AAACTAAC it was 0.0741 normalized occupancy; in that of CAAATGCA, 0.0784 normalized occupancy.
Next, GTGAGTCA: 0.0793 normalized occupancy.
Next, ATGTGAGC: 0.0803 normalized occupancy; CCGAGTGC: 0.0748 normalized occupancy; CTGTGCAA: 0.0754 normalized occupancy.
Consider AAGCGTTC, for which the binding signal was found to be 0.0728 normalized occupancy.
In the case of GAGGAAGA it was 0.075 normalized occupancy.
Next, AACCACAT: 0.0973 normalized occupancy; ACCACGCA: 0.0954 normalized occupancy.
In the case of CCGCGTGC it was 0.145 normalized occupancy; in that of CGTATGCC, 0.0784 normalized occupancy.
In the case of AGCTGACA, the binding signal is 0.0754 normalized occupancy.
In the case of CAAGCTGG it was 0.0721 normalized occupancy; in that of CTCCAGTA, 0.0743 normalized occupancy.
In the case of CTAGGAGA it was 0.0761 normalized occupancy.
In the case of AATGAGGA it was 0.0838 normalized occupancy.
On to CCCACCCA, for which the binding signal was 0.0925 normalized occupancy.
For ACATGCGA, the binding signal stood at 0.0989 normalized occupancy.
Next, ACCAAGCA: 0.081 normalized occupancy.
In the case of CTATTGTC it was 0.079 normalized occupancy.
Next, CATCACCC: 0.0788 normalized occupancy; GACATGCC: 0.0968 normalized occupancy; ATGTGACA: 0.0901 normalized occupancy.
For CCCCCACA, the binding signal amounted to 0.0839 normalized occupancy.
In the case of GTCTTCAA it was 0.0773 normalized occupancy; in that of AACGCATA, 0.0871 normalized occupancy; in that of CGCGGGAC, 0.0733 normalized occupancy.
Next, ACATCACC: 0.0798 normalized occupancy.
Next, AGTAGTAG: 0.0786 normalized occupancy; AGAATGTG: 0.0881 normalized occupancy; AACATGGG: 0.0935 normalized occupancy.
As for AACAGCAT, the binding signal was 0.087 normalized occupancy.
ATCCCCCC: the binding signal is 0.0808 normalized occupancy.
With GGTGATCA, the binding signal is 0.0835 normalized occupancy.
In the case of AGGATGTA it was 0.0795 normalized occupancy; in that of CTTTGACC, 0.0868 normalized occupancy; in that of GTCACTAA, 0.0757 normalized occupancy.
Regarding ACATGGGG, the binding signal came to 0.101 normalized occupancy.
Next, ACCCACAT: 0.0932 normalized occupancy; ACACGCAC: 0.0931 normalized occupancy.
Next, ATTCCGAC: 0.0732 normalized occupancy; CACGAATG: 0.0777 normalized occupancy; GAATGCCC: 0.0765 normalized occupancy.
In the case of AAACGTAA, the binding signal worked out at 0.0743 normalized occupancy.
Regarding TACACGTA, the binding signal came to 0.083 normalized occupancy.
Next, AATGCATT: 0.0797 normalized occupancy; CTACCCCA: 0.0788 normalized occupancy.
In the case of CTGACTAA it was 0.0729 normalized occupancy.
In the case of GAGATCCC it was 0.0743 normalized occupancy.
As to ACGTGACT, the binding signal was determined as 0.0933 normalized occupancy.
In the case of AAATTGCC, the binding signal is 0.0721 normalized occupancy.
Next, CTCTCGAA: 0.0729 normalized occupancy.
In the case of AATGTGAT, the binding signal worked out at 0.101 normalized occupancy.
Next, GATTGGGA: 0.076 normalized occupancy.
In the case of ACATATGA it was 0.0952 normalized occupancy; in that of CCACATTA, 0.093 normalized occupancy; in that of CCACGGGC, 0.076 normalized occupancy.
For GTGTGATA, the binding signal came out at 0.0856 normalized occupancy.
In the case of AGTGTCAT it was 0.0822 normalized occupancy; in that of AATCATGT, 0.0985 normalized occupancy; in that of ATGGGTAG, 0.0856 normalized occupancy.
Next, TCACTGCA: 0.075 normalized occupancy.
Next, TCCGAAAA: 0.0774 normalized occupancy; CATTCGCA: 0.078 normalized occupancy.
Take CCTCCTCC: the binding signal came to 0.0782 normalized occupancy.
In the case of GCGCACGC it was 0.0964 normalized occupancy.
In the case of CATGTACG, the binding signal was 0.0957 normalized occupancy.
On to GACATTGA, for which the binding signal was determined as 0.078 normalized occupancy.
Next, ACTGGCCT: 0.073 normalized occupancy.
In the case of AACACTAC it was 0.0726 normalized occupancy.
In the case of CGTGACCA it was 0.0992 normalized occupancy.
With GTCAGAGA, the binding signal was found to be 0.073 normalized occupancy.
With GTGAGTGA, the binding signal stood at 0.0775 normalized occupancy.
Consider GATATGCA, for which the binding signal came out at 0.0792 normalized occupancy.
In the case of ACTCACAT it was 0.0886 normalized occupancy.
In the case of TCGTGTAA it was 0.0836 normalized occupancy; in that of ACACGTTG, 0.128 normalized occupancy.
Next, TATGCTAA: 0.0798 normalized occupancy.
For ACACCTGT, the binding signal came out at 0.0912 normalized occupancy.
In the case of GGCTTCCA it was 0.0728 normalized occupancy.
Consider GTGCCCTA, for which the binding signal was determined as 0.0772 normalized occupancy.
In the case of AACACACA it was 0.0847 normalized occupancy; in that of AAACATGC, 0.0937 normalized occupancy; in that of TAACGTGA, 0.0935 normalized occupancy.
In the case of ATGCGTTC it was 0.0856 normalized occupancy; in that of CGGACCCC, 0.0732 normalized occupancy.
Consider CCGTGGCA, for which the binding signal stood at 0.077 normalized occupancy.
In the case of CCCGTGCG it was 0.0872 normalized occupancy; in that of GAGTGGAC, 0.0761 normalized occupancy; in that of AATGCGCG, 0.0754 normalized occupancy.
As to TGCCCAAA, the binding signal amounted to 0.0731 normalized occupancy.
Next, CGCCAACA: 0.0741 normalized occupancy.
Next, CAAACCTC: 0.0765 normalized occupancy; AGCACGCC: 0.0846 normalized occupancy.
Next, CCTGGGAC: 0.0732 normalized occupancy.
On to AGCTCGTG, for which the binding signal came out at 0.0836 normalized occupancy.
In the case of ATGGATGC it was 0.082 normalized occupancy; in that of AACGCTGA, 0.0816 normalized occupancy.
In the case of AGATGCCA it was 0.0772 normalized occupancy; in that of GCGTGGAA, 0.106 normalized occupancy.
In the case of ACGCGTCC it was 0.0815 normalized occupancy.
As for ACGCGTGC, the binding signal came to 0.13 normalized occupancy.
Next, ATATGGGA: 0.0957 normalized occupancy.
With GTGCGTGA, the binding signal was 0.0887 normalized occupancy.
Next, ACACAGGC: 0.0789 normalized occupancy; AGTGTGAC: 0.089 normalized occupancy; GAACATTA: 0.0812 normalized occupancy.
Next, GCTGACGA: 0.072 normalized occupancy; CGATTGCA: 0.0745 normalized occupancy; AGATGTGG: 0.0868 normalized occupancy.
With CAATCGAC, the binding signal was 0.0743 normalized occupancy.

These data come from PMC4242493, “Sequence specificity incompletely defines the genome-wide occupancy of Myc”.
